These results are taken from paper PMC5540273 (PLoS ONE, 2017).
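Note: KINOMEscan kinase panel screen.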

This assay relates to T1, ERK3.
T1 construct: gene MAPK6
To be noted: concentration: 1 μM, replicates: in singlicate; n = 1.
In the case of `CCS(=O)(=O)c1ccc(OC)c(Nc2nccc(-c3c(-c4cccc(NC(=O)c5c(F)cccc5F)c4)nn4ncccc34)n2)c1` [GSK326180], the “%Inh” value was found to be 13%.

In the case of `COc1cc(Nc2nccc(-c3c(-c4cccc(NC(=O)c5c(F)cccc5F)c4)nn4ncccc34)n2)cc(OC)c1OC` [GSK327238], the “%Inh” value was 3%.

In the case of `COc1ccc(-c2coc3ccc(-c4nnc(SCc5ccc(OC)c(C(F)(F)F)c5)o4)cc23)cc1`, the “%Inh” value was determined as 0%.

Consider `Oc1cc(Nc2ccnc3cc(I)ccc23)ccc1F` [GW552771], for which the “%Inh” value worked out at 0%.

For the compound `O=c1[nH]cc(-c2ccc(N3CCOCC3)cc2)c2sc(-c3cn[nH]c3)cc12` [GSK2276055], the “%Inh” value came out at 0%.

In the case of `FC(F)(F)c1ccc(/C=C/c2cncnc2Nc2ccc3[nH]c(Cc4ccccc4)nc3c2)cc1` [GW709199], the “%Inh” value is listed as 0%.

As for `Nc1ncnc2c1nc(-c1ccccc1)n2-c1ccccc1` [SKF-97293], the “%Inh” value was 0%.

Regarding `Cn1cc(-c2ccc3c(c2)CCN3C(=O)Cc2cccc(Cl)c2)c2c(N)ncnc21` [GSK2606590], the “%Inh” value amounted to 0%.

With `Cc1ccc(C(=O)Nc2ccc(Nc3ccnc4cc(-c5nccs5)ccc34)cc2O)cc1.Cl` [GW494702], the “%Inh” value amounted to 0%.

Turning to `COc1cc(Nc2ncc3c(C)nc(-c4cc5ccccc5[nH]4)n3n2)cc(OC)c1OC` [GW869516], the “%Inh” value is 42%.

In the case of `COc1ccc(CNC(=O)NC2CCN(c3ccnc(Nc4ccc(F)cc4)n3)CC2)cc1` [GSK1379788], the “%Inh” value was 0%.

As for `CCn1c(-c2nonc2N)nc2c(C#CC(C)(C)O)nc(OC[C@H](N)c3ccccc3)cc21` [GSK943949], the “%Inh” value turned out to be 0%.
